63 compounds from ChEMBL document CHEMBL1201862, “PubChem BioAssay data set” (2004) can be followed below.

Hit rate of the full screen: of about 400,000 compounds, about 2,100 (0.53%) were called active. Not shown: some 14% with an inconclusive outcome. The rule behind the calls is not given here. This excerpt belongs to a sample that is enriched for actives.

In the assay the target is Ataxin-2 (Homo sapiens) (UniProt Q99700). Description: qHTS for Inhibitors of ATXN expression. In kind it is functional. For orientation: In qHTS, concentration-response curves come from the screen itself.
Sequence of Ataxin-2 (Homo sapiens) (Q99700 whole entry): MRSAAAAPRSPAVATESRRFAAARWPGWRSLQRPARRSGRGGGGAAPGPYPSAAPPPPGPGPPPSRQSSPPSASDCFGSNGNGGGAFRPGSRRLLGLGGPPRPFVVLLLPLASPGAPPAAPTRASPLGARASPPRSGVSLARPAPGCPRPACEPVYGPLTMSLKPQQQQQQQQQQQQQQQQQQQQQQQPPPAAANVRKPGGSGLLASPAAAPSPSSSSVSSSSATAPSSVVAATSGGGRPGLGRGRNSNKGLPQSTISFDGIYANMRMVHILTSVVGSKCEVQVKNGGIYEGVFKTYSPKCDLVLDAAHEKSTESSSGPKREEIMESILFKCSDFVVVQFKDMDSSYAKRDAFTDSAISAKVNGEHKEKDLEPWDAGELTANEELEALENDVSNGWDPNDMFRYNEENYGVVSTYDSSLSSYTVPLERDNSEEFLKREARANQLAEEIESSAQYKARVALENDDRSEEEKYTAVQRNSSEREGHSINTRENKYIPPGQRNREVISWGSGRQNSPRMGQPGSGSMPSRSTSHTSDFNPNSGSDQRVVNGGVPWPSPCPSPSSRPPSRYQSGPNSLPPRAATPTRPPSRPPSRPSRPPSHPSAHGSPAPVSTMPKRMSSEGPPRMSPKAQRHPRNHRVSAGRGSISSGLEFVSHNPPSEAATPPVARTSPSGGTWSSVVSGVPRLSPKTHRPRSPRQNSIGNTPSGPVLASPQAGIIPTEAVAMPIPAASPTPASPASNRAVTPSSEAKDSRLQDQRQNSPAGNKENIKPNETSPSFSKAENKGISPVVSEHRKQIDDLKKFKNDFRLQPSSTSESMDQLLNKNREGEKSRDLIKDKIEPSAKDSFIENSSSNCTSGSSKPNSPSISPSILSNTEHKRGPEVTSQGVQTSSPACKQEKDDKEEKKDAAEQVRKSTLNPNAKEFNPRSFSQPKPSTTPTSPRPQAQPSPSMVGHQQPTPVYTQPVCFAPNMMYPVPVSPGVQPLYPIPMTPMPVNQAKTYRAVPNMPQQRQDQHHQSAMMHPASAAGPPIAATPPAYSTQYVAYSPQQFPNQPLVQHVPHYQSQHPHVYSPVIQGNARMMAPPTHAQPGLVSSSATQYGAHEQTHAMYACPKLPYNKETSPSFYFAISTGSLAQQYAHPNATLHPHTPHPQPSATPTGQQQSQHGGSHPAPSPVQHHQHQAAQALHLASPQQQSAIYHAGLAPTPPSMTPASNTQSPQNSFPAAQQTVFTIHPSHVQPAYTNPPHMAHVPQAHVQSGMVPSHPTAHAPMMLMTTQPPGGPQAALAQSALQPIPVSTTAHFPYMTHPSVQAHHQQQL
As to `Cc1ccccc1CNC(=O)c1ccccc1NS(C)(=O)=O`, the Potency entry is “inactive”. On to `O=C(CO)N/N=C/c1c2ccccc2cc2ccccc12`, for which the Potency result was “inactive”. On to `CCCOc1cccc(C2c3c(oc4ccc(F)cc4c3=O)C(=O)N2CCCN2CCOCC2)c1` (stereo not drawn), for which the Potency result was “inactive”.

As to `Cc1cccc(C)c1OCC(O)CNC(C)c1ccccc1` (stereo not drawn), the Potency result was “inactive”. Consider `Nc1c(C(=O)c2ccccc2)sc2nsc(SCCN3CCOCC3)c12`, for which the Potency result is “inactive”. Take `O=C1[C@H](Cc2ccccc2)NCC=CC[C@@H](c2ccc(Cl)cc2)N1Cc1ccc(Cl)cc1`: the Potency is 28.2 µM (active). As to `Cc1cccn2c(=O)c3cc(C#N)/c(=N\C(=O)c4ccccc4)n(Cc4ccco4)c3nc12`, the Potency entry was “inactive”. `O=C(O)c1cc([N+](=O)[O-])ccc1-c1ccc([N+](=O)[O-])cc1C(=O)O`: the Potency entry is “inactive”. Then `COc1ccc(C2C=C(c3ccccc3)Nc3nc(NS(=O)(=O)c4ccccc4)nn32)cc1` (stereo not drawn), with “inactive”. For `CC1CCc2sc(C(=O)OCC(=O)NC(C)C)cc2C1` (stereo not drawn), the Potency entry is “inactive”.

As for `COc1ccc(NC(=O)COC(=O)c2[nH]nc3ccccc23)c(OC)c1`, the Potency result is “inactive”. On to `COCCN(CCOC)Cc1c(O)ccc2c1O/C(=C\c1ccc(C)o1)C2=O`, for which the Potency result is “inactive”. As to `O=C(CSc1nnc(-c2ccccc2F)n1C1CC1)Nc1ccc2[nH]c(O)nc2c1`, the Potency result was “inactive”. As for `Cc1ccc(CCNC(=O)C[S+]([O-])Cc2nc(-c3cccs3)oc2C)cc1` (stereo not drawn), the Potency result was “inactive”. `CN(CC(=O)Nc1ccc(Cl)cc1)CC(=O)N1CCc2ccccc21`: the Potency result is “inactive”. As to `CCOC(=O)c1[nH]c2ccc(Cl)cc2c1NC(=O)/C=C/c1ccc2c(c1)OCO2`, the Potency is 44.7 µM (active).

For the compound `COc1cccc(-c2cnc3c(NC(C)=O)cc(-c4cccc(NS(C)(=O)=O)c4)cn23)c1`, the Potency was 28.2 µM (active).

For the compound `C/C(Cl)=C\Cn1c(O)c(/N=N/C(=N)S)c2ccccc21`, the Potency is 29.9 µM (active). Then `Cc1noc(C)c1S(=O)(=O)Nc1ccc2c(c1)C(=O)N([C@@H](C)CO)C[C@H](C)[C@@H](CN(C)Cc1ccc(C(F)(F)F)cc1)OCCCC[C@H](C)O2`, with 20 µM (active); and `Cc1nnsc1C(=O)NNC(=O)Nc1ccccc1`, with “inactive”.

`O=C(NCCNC1CCC(c2ccccc2)CC1)c1cccs1` (stereo not drawn): the Potency result is “inactive”. Under `CCN1C(=O)c2cccc3c(S(=O)(=O)NCc4cccnc4)ccc1c23` stands “inactive”; under `CC(C)(C)C(=O)/C=c1\s/c(=C\c2ccc(-c3ccc([N+](=O)[O-])cc3)o2)c(=O)n1CC(=O)NC(N)=O`, “inactive”. As to `C=CCN(CC=C)C(=O)c1ccc(OC2CCN(S(=O)(=O)N(C)C)CC2)cc1`, the Potency result was “inactive”.

Regarding `Cc1c(CCC(=O)NCCc2ccccc2)c(=O)oc2cc(O)ccc12`, the Potency result was “inactive”. As to `Cc1c(-c2ccc(Cl)cc2)c(=O)oc2c(CN3CCN(CCO)CC3)c(O)ccc12`, the Potency result was “inactive”.

In the case of `O=C1c2cccc3c([N+](=O)[O-])ccc(c23)C(=O)N1c1ccc(Cl)cn1`, the Potency entry is “inactive”. With `C=CCNC(=O)/C(C#N)=C/c1c(N2CCN(c3ccccc3)CC2)nc2c(C)cccn2c1=O`, the Potency result was “inactive”.

`COc1ccc(Nc2c3c(nc4ccccc24)CCC3)cc1Cl`: the Potency is 28.2 µM (active). With `COCC(=O)OC1CCn2c1nc1c2C(=O)C(C)=C(NC(C)=O)C1=O` (stereo not drawn), the Potency was 10 µM (active). Under `CCOC(=O)C1(CC2CCCCO2)CCN(S(=O)(=O)c2ccccc2)CC1` (stereo not drawn) stands “inactive”; under `Nc1cccc2c1C(=O)N(C(=O)c1ccc(Cl)c(S(=O)(=O)N3CCCCCC3)c1)C2=O`, “inactive”; under `O=C(COc1ccc(Br)cc1)NNC(=O)c1ccc(-n2cncn2)c([N+](=O)[O-])c1`, “inactive”. As to `CCOC(=O)C1=C(C)OC(N)=C(C#N)C1c1cccs1` (stereo not drawn), the Potency result was “inactive”.

For the compound `O=C(Oc1ccc2ccc(=O)oc2c1)c1ccccc1`, the Potency result was “inactive”. As to `CCCN1C(=O)/C(=C/c2c(N3CCNC(=O)C3CC(=O)OCC)nc3c(C)cccn3c2=O)SC1=S` (stereo not drawn), the Potency result was “inactive”. As to `Cc1sc2nc(-c3ccccn3)nc(O)c2c1-c1ccccc1`, the Potency result is “inactive”. `CNC(=O)COC(=O)/C=C/c1nc2ccccc2s1`: the Potency entry is “inactive”. Under `CCOC(=O)c1c(NC(=O)c2ccccc2Cl)sc2c1CCc1ccccc1-2` stands “inactive”; under `N#C/C(=C\c1cccnc1)c1nc2ccccc2[nH]1`, “inactive”. `C=CCNC(S)=Nc1ccc(Br)cc1F`: the Potency entry is “inactive”.

`CCN1CN=C(S)N(c2ccccc2C)C1`: the Potency entry was “inactive”.

As for `Cc1ccc(/C=C(\NC(=O)c2ccc(C)cc2)c2n[nH]c(S)n2)cc1`, the Potency is 25.1 µM (active). On to `Cc1ccc(S(=O)(=O)c2ccc([N+](=O)[O-])cn2)cc1`, for which the Potency was 39.8 µM (active). As to `CCc1cc2c(-c3ccccc3)cc(=O)oc2c2c1OCN(Cc1ccc(C)cc1)C2`, the Potency entry is “inactive”. Then `COc1cc(CNCCc2c[nH]c3ccccc23)ccc1OCc1ccc(F)cc1`, with 35.5 µM (active); and `CCCCCc1c2c(cc(O)c1C(=O)O)OC(=O)c1c(cc(OC)cc1C(=O)CCCC)O2`, with 21.2 µM (active). In the case of `O=C(c1nnsc1S(=O)(=O)c1ccc(Cl)cc1)N1CCOCC1`, the Potency was 26.7 µM (active). `CCOc1ccc(C2C(C(=O)Nc3ccccc3)=C(C)N=c3s/c(=C/c4cccc(OCC(=O)O)c4)c(=O)n32)cc1` (stereo not drawn): the Potency entry is “inactive”.

For the compound `CC(C)(C)OC(=O)[C@H](Cc1ccccc1)NC(=O)c1[nH]cnc1C(=O)Nc1ccc(Cl)cc1`, the Potency was 39.8 µM (active).

On to `CCOc1ccc(-n2c(C)cc(C(=O)CCl)c2C)cc1`, for which the Potency is 29.9 µM (active). `COc1ccccc1NC(=O)c1sc2nc(C)cc(C)c2c1N`: the Potency entry was “inactive”. Take `COc1ccccc1N=C(NS(=O)(=O)c1ccc(C)cc1)c1ccccc1`: the Potency result was “inactive”. Under `CCNC(=O)c1cc2c(=O)n3cccc(C)c3nc2n(Cc2ccc(C)cc2)c1=N` stands “inactive”. For `CCOC(=O)NN=C1c2ccccc2-c2nc3nonc3nc21`, the Potency was 3.77 µM (active). For `O=C(NCc1ccc(F)cc1)c1ccc(CS(=O)(=O)c2ccc(Br)cc2)o1`, the Potency entry was “inactive”.

Take `C=CCSc1nc2c(N)ncnc2n1C1OC(CO)C(O)C1O` (stereo not drawn): the Potency result was “inactive”. Under `CN(C)CCCN=C(S)Nc1ccc(Oc2ccccc2)cc1` stands “inactive”; under `CC(C)N1CCN(Cc2ccc(C#CCCO)cc2)CC1CCO` (stereo not drawn), “inactive”. Turning to `CCCCCCN1C[C@H](n2cc(C3CC3)nn2)[C@@H](O)C[C@@H]1c1ccc(C)cc1`, the Potency is 35.5 µM (active).

Consider `CCOC(=O)c1c(NC(C)=O)sc2c(OCC(O)CNC(C)(C)C)c(Br)ccc12` (stereo not drawn), for which the Potency was 39.8 µM (active). As to `Cc1ccc(C(C)(C)C)cc1S(=O)(=O)N1CC(=O)Nc2ccccc21`, the Potency result is “inactive”. Take `O=C1C(=O)c2c(C(=O)c3ccccc3)coc2-c2ccccc21`: the Potency was 35.5 µM (active).
